# High-throughput results (PubChem BioAssay)
# Most compounds without a hit are left out; they make up all but 3% or so of the library.
# ROMK mod: modulates human ROMK potassium channel activity. P48048. Tet-inducible ROMK, thallium flux fluorescence; actives lie on both sides. B-score at 10 µM. 130,000 tested, 2% active. AID 1918;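 active = signal ratio slope over the read window, or its plate-corrected B-score, at least 3 SD from the plate mean, either direction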;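 note: B-score of the F/F0 ratio slope over 7 to 12 s after thallium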
# Target sequence (P48048 whole entry, looked up): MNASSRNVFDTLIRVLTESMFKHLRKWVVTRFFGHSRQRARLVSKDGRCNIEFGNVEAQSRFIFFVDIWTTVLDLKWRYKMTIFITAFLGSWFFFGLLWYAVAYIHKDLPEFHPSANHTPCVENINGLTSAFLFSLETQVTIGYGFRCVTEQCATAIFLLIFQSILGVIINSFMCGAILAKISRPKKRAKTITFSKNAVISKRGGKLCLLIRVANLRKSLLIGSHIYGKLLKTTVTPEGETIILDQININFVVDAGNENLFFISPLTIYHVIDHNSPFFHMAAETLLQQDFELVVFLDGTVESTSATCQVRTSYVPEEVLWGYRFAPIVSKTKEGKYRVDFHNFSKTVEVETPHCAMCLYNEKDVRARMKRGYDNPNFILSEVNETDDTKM
# Measles CPE: protection of cells from measles virus; AID 841; 140,000 tested, 1.5% active; Measles virus-infected cells, CPE protection, absorbance; protection (pct of control), % at 4 µM; in the data active = protection mostly above about 24%, no sharp cut-off; inactive = mostly below about 26%
# sdo1 growth: sdo1-depleted yeast growth rescue | AID 817 | z-score at 10 µM | S. cerevisiae sdo1-depleted JHY4D growth rescue, OD600 30 h; active compounds read high; pdr5 snq2 efflux-pump mutant strain | 140,000 tested, 0.21% active;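 active = z-score above 3 at both the 24 hr and the 30 hr optical density reads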;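 note: z-score against mean and SD of all compound wells on the same plate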
# Insulin prom inh: TRM-6 insulin promoter activity inhibition; 130,000 tested, 0.9% active; TRM-6 cells (human fetal islet line), insulin promoter-eGFP reporter, imaging; reporter expression induced with tamoxifen; AID 1273; inhibition, % at 2 µM;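 active = inhibition above the mean plus 3 SD, with well images judged a real hit on visual review, cut at about 60% in these data, passing the limit was not always enough; inconclusive = inhibition over the cutoff but images rejected on review; inactive = inhibition not above the cutoff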
# ROMK hit retest: retested hit modulating human ROMK potassium channel; shares compounds with ROMK mod; ROMK thallium flux, fluorescence ratio; active compounds read low; normalized thallium flux (F/F0 slope) at 10 µM; 3,000 tested, 54% active;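 active = Flux at 10 µM at least 3 SD below or above vehicle control mean in one or both replicates; inconclusive = no clear call, values can overlap the other calls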
# * = called active by the depositor; ? = inconclusive; · = not tested or not shown.
SMILES,ROMK mod,Measles CPE,sdo1 growth,Insulin prom inh,ROMK hit retest
CCC(C)NC(=S)NNC(=O)c1ccc(C(C)(C)C)cc1 (configuration not stated),·,6.3,-0.21,·,?
COc1ccc(CCNC(=O)CN(C)S(=O)(=O)c2ccc(Br)s2)cc1OC,0.22,4.2,0.53,-92.9,·
CC(=O)c1ccc(C(=O)N2CCCC(CCC(=O)N(C)CCc3ccccn3)C2)s1 (configuration not stated),1,·,·,7.3,·
O=C(C[n+]1cc(-c2ccc(Cl)cc2)n2c1CCC2)Nc1nc(-c2ccc(F)cc2)cs1,-5.82*,·,·,·,0.0506*
CCOc1ccccc1NC(=O)COC(=O)C(CC(C)C)N1C(=O)C2CC=CCC2C1=O (configuration not stated),·,6.0,-0.6,·,0.0634*
COc1cc(N2CCCC2)c(OC)cc1/C=c1/sc2nc3ccccc3n2c1=O,-2.52,4.5,-0.66,·,0.0507*
CCOC(=O)C1CCN(C(=O)c2cc(C)n(C(C)(C)C)n2)CC1,0.457,·,·,·,·
Cn1c(N2CCOCC2)nc2c1c(=O)n(Cc1ccc(Cl)c(Cl)c1)c(=O)n2C,-3.75*,26.6,-1.38,0.0,0.0678*
CCOCCCNC(=O)/C(C#N)=C/c1ccccc1F,-3.85*,·,·,·,0.0516*
Cc1ccc(Cn2c(=N)n(CC(=O)c3ccccc3)c3ccccc32)cc1,-5.15*,·,·,·,0.0516*
O=C(Cn1cnc2c(nnn2Cc2ccccc2)c1=O)N1CCCc2ccccc21,·,11.2,-0.26,·,·
NC(=O)C1CCN(C(=O)Nc2ccccc2)CC1,·,·,-0.49,46.1,·
COC(=O)CN1C(C)=Nc2ccc(C)cc2C1c1ccccc1 (configuration not stated),-0.241,·,·,·,·
NC(=O)C1CCN(C2=C(Cl)C(=O)c3ccccc3C2=O)CC1,·,3.6,2.27,7.1,0.0534*
O=C(COC(=O)c1cccc(NS(=O)(=O)c2ccc(F)c(F)c2)c1)NC(=O)NC1CCCCC1,0.872,6.5,0.22,-3.5,·
CCOc1cc2c3c(c1)C(C)=CC(C)(C)N3C(=O)C2=O,3.21*,·,·,13.3,0.0769
CCCC(=O)Nc1nc(C)c(-c2csc(Nc3ccccc3C)n2)s1,-15.3*,8.0,0.93,·,?
CCCCCOc1ccc(NC(=O)CSc2cccc3cccnc23)cc1,·,24.8,-1.69,-12.1,·
CC(C)N1CCN(Cc2ccc3c(c2)Cc2ccccc2-3)CC1CCO (configuration not stated),-1.11,·,·,13.0,·
COc1ccc(C(CNC(=O)c2cc3ccccc3o2)N2CCCCC2)cc1 (configuration not stated),-2.21,·,·,·,·
O=C(Nc1ccccc1C(=O)NCc1ccco1)c1ccccc1,-0.0494,13.2,-0.24,·,·
CCN(CC)c1ccc(NC(=O)CN2CCN(S(=O)(=O)c3cc(Cl)ccc3OC)CC2)cc1,-1.93,10.5,-0.49,-3.2,·
CCCCCCn1c(=O)[nH]c2nc3cc(N)ccc3nc2c1=O,·,24.3,-0.21,·,·
O=C(COC(=O)/C=C/c1ccc(S(=O)(=O)N2CCOCC2)cc1)NCc1ccc2c(c1)OCO2,1.58,·,·,·,·
CC(C)(C)c1ccc(OC(=O)c2ccc(-n3cncn3)nc2)cc1,-0.225,·,·,44.4,·
SMILES,ROMK mod,Measles CPE,sdo1 growth,Insulin prom inh,ROMK hit retest
Cc1ccc(Cn2nnc3c(=O)n(CC(=O)NCc4ccccc4)cnc32)cc1,2.32*,·,·,9.5,0.0895
O=C(Nc1ccc(Br)cc1F)C1CCCN(S(=O)(=O)c2cnc[nH]2)C1 (configuration not stated),·,8.7,-0.05,·,·
CCN(CC)S(=O)(=O)c1ccc(OC(C)C)c(NC(=O)c2c3c(nc4ccccc24)CCN(Cc2ccccc2)C3)c1,-3.04*,9.2,-0.32,-25.9,0.0592*
Cc1cc2nc(-c3ccc(SCc4ccccn4)nc3)[nH]c2cc1C,-2.23,·,·,16.7,·
COC(=O)c1ccc(C)c(NC(=O)CCc2ccc(OC)cc2)c1,0.822,9.1,-0.42,-14.3,·
COc1ccc(/C=C/CN2CCC(CO)(Cc3ccccc3Cl)CC2)cc1,-1.77*,·,·,-13.0,0.0631*
CCc1nnc(NS(=O)(=O)c2ccc(N/C=C/C(=O)c3ccc(OC)cc3)cc2)s1,4.13*,·,·,·,0.0944
Cn1c(CNc2nc3ccccc3n2CCN2CCCCC2)nc2ccccc21,·,3.0,-0.18,-32.3,·
CC(C)(C)C(=O)Cn1c(=N)n(Cc2ccccc2)c2ccccc21,·,11.2,-2.65,·,0.0472*
N=c1c2c(-c3ccccc3)c(-c3ccccc3)n(Cc3ccccc3)c2ncn1CCCn1ccnc1,-4.41*,3.8,-1.89,·,0.0496*
C=C(C)CSc1nnc([C@@H]2CCCN2C(=O)OC(C)(C)C)o1,·,4.4,0.48,38.5,·
Fc1cc(NCc2ccccc2)nc(NCc2ccccc2)n1,-5.75*,10.6,-1.76,7.1,0.05*
N/C(=N\OC(=O)COc1cc(Cl)c(Cl)cc1Cl)c1ccccn1,-0.0429,·,·,41.2,·
CC(=O)Nc1cccc(C(=O)/C=C/c2ccc(F)cc2)c1,-3.71*,·,·,·,0.0526*
CCOc1cccc(-c2nnc3n2N=C(c2cc(OC)ccc2OC)CS3)c1,3.82*,3.7,-1.63,-255.6,0.0904
CCCN1C(=O)/C(=C/c2ccc(C)o2)SC1=Nc1ccc(OC)cc1,·,30.9,-0.38,6.7,·
Cc1ccc(C(=O)Nc2ccnc(-c3cccnc3)n2)cc1,4.57*,·,·,27.8,0.111*
Clc1ccc(CN2CCC(c3nc4ccc(Cl)cc4[nH]3)CC2)cc1,·,2.6,-1.5,-20.0,0.0632*
Cc1nc(C)c(C(=O)NNC(=O)c2ccc(Br)cc2)s1,·,12.9,0.38,·,·
O=C1c2ccccc2C(=O)N1CCCCN(C(=O)c1ccco1)c1ccc(Cl)cc1,-3.4*,2.7,-1.41,-92.9,0.0492*
CC(C)CNC(=O)c1cccc(NC(=O)CCc2ccccc2)c1,-0.958,·,·,·,·
O=C(Nc1cc(SCCO)cc([N+](=O)[O-])c1)c1ccco1,-0.407,15.2,-0.45,-5.9,·
COc1cc2cc(CN(Cc3cccs3)C(=S)Nc3ccccc3)c(=O)[nH]c2cc1OC,0.191,4.5,-0.53,-46.1,·
CCCN1CNC(=S)N(c2cccc(C)c2C)C1,·,7.5,1.14,23.1,·
Cc1noc(NS(=O)(=O)c2ccc(N/C=C\C(=O)c3ccc4c(c3)OCO4)cc2)c1C,·,24.5,0.52,-51.4,·
SMILES,ROMK mod,Measles CPE,sdo1 growth,Insulin prom inh,ROMK hit retest
Nc1ccc2c(c1)Nc1ccccc1CC2,-0.607,·,·,·,·
CCOC(=O)c1sc2ncn(/N=C/c3ccc(O)c(OC)c3)c(=O)c2c1C,-0.586,·,·,·,·
COCCCNC(CC(=O)Nc1ccccc1C(=O)OC)C(=O)O (configuration not stated),·,·,·,-6.9,·
CCCN1C(=O)/C(=C\C=C2\N(CC)c3ccccc3C2(C)C)SC1=S,-7.51*,·,·,·,0.0534*
O=[N+]([O-])c1ccccc1S(=O)(=O)n1nnc2ccccc21,·,26.8,-0.18,42.9,·
Cc1c(N=Cc2cc(Br)cc(Br)c2O)cccc1C(=O)O,3.41*,3.3,-0.64,23.1,0.105*
COc1cccc(C(=O)NCC(=O)OCc2ccc(F)cc2Cl)c1,-0.404,4.0,-0.79,-18.2,·
CCOc1cc(CNc2ccc(OC)cc2)cc(Br)c1OCC(=O)NC(C)(C)C,·,5.1,-0.03,·,·
Cc1cc(C)n(CCN(C)c2nc3nonc3nc2NC2CC2)n1,0.69,·,·,14.3,·
